This is an account of results in the supplement of paper PMC6522484.

± gives the standard deviation of the averaged measurements.

Experiment [1] has as its system DLD1. Kind of experiment: cell viability (CellTiter-Glo) relative to plate median (fraction of plate median); higher = more viable cells. The settings on record: 5 µM; treatment time 24 h; reporter: 7TFP. The essentials:
(§1)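 Luminescence, normalised well by well to the plate median, is tabulated as a mean of independent replicates. There were two replicates, run on colorectal cancer lines stably transduced with lentiviral TCF/Wnt firefly luciferase reporters and dosed with library compounds at a final 5 µM for 24 h. Readouts were firefly luciferase or CellTiterGlo on parallel plates.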
A general note: ATP-based viability assays read luminescence as a measure of living cells.

In a further experiment the test system is HCT116. The description is as above. The settings on record: 5 µM; treatment time 24 h; reporter: TCF4/Wnt. The essentials:
as §1

The test system of experiment [2] is SW480. The experiment is described as above. The following applies: 5 µM; treatment time 24 h; reporter: 7TFP. Put shortly:
as §1

Experiment [3] concerns DLD1. Description: TCF/Wnt firefly luciferase reporter signal relative to plate median (fraction of plate median); higher = higher Wnt reporter signal. The settings on record: 5 µM; treatment time 24 h; reporter: 7TFP. Put shortly: as §1
On the technique in general: A reporter such as luciferase makes a cellular process visible.

For experiment [4], the system named is SW480. The description is as above. The settings on record: 5 µM; treatment time 24 h; reporter: 7TFP. Put shortly:
as §1

Turning to `Oc1ccc(OCc2ccccc2)cc1`, the cell viability with DLD1 [1] is 1.07 ± 0.05; with HCT116, 0.975 ± 0.078; with SW480 [2], 0.982 ± 0.017. Besides, the “TCF/Wnt firefly luciferase reporter signal” value in the experiment on DLD1 [3] worked out at 1 ± 0.17; with SW480 [4], 0.754 ± 0.05.
For `CCN(CC)CCCC(C)Nc1c2ccc(Cl)cc2nc2ccc(OC)cc12` (stereo not given), the cell viability in the experiment on DLD1 [1] stood at 1.02 ± 0.014; with HCT116, 0.886 ± 0.19; in the experiment with SW480 [2] it was 1.05 ± 0.014. For the same molecule, the “TCF/Wnt firefly luciferase reporter signal” value was 1.11 ± 0.042 in the experiment with DLD1 [3] and 0.888 ± 0.036 in the experiment on SW480 [4].
On the same counts, the results for `CC(C)=CCC/C(C)=C\CO` are 0.992 ± 0.082, 1.02 ± 0.042, 1.1 ± 0.05, 0.999 ± 0.016 and 0.964 ± 0.046.
With `CC(=O)O[C@H]1C[C@@H](OC(C)=O)C(C)(C)[C@@H]2C[C@@H](OC(C)=O)[C@@]3(C)C4=CC(=O)O[C@@H](c5ccoc5)[C@]4(C)CC[C@@H]3[C@@]12C`, the values for the cell viability in the experiment on DLD1 [1], in the experiment on HCT116 and in the experiment with SW480 [2] were 1.01 ± 0.018, 1.15 ± 0.092 and 1.05 ± 0.057, respectively. Further, the “TCF/Wnt firefly luciferase reporter signal” value with DLD1 [3] was determined as 0.976 ± 0.011; in the experiment with SW480 [4], 0.997 ± 0.033.
For `COC(=O)[C@H]1[C@H]2C[C@H]3c4[nH]c5ccccc5c4CCN3C[C@@H]2CC[C@@H]1O`, the cell viability was found to be 0.988 ± 0.06 in the experiment on DLD1 [1], 0.984 ± 0.066 with HCT116 and 1.06 ± 0.014 in the experiment with SW480 [2]. Moreover, the “TCF/Wnt firefly luciferase reporter signal” value with DLD1 [3] worked out at 1.01 ± 0.039; in the experiment on SW480 [4], 1.06 ± 0.028.
For the molecule `C=CC(C1=CC(=O)C=CC1=O)c1ccccc1` (stereo not given), the values for the cell viability in the experiment on DLD1 [1], with HCT116 and in the experiment with SW480 [2] were 0.965 ± 0.064, 0.884 ± 0.098 and 0.943 ± 0.038, respectively. For the same molecule, the “TCF/Wnt firefly luciferase reporter signal” value came out at 0.885 ± 0.022 in the experiment on DLD1 [3] and 0.984 ± 0.037 in the experiment on SW480 [4].
For `CC1(C)C2CC(=O)O[C@@]3(C)C4=CC(=O)O[C@@H](c5ccoc5)[C@]4(C)CCC3[C@@]2(C)C=C[C@H]1O` (stereo not given in full) the same measures were 0.95 ± 0.065, 1.03 ± 0.047, 0.993 ± 0.024, 1.05 ± 0.11 and 1.04 ± 0.16.
On the same counts, the results for `C=CC1=C(C)/C(=C/c2[nH]c(Cc3[nH]c(/C=C4\NC(=O)C(C)=C4C=C)c(C)c3CCC(=O)O)c(CCC(=O)O)c2C)NC1=O` are 1.04 ± 0.087, 1.03, 0.98 ± 0.018, 0.964 ± 0.15 and 0.936 ± 0.018.
As to `CC(=O)OCC(=O)[C@@]1(O)[C@H](OC(C)=O)C[C@H]2[C@@H]3CCC4=CC(=O)C=C[C@]4(C)[C@@]3(F)[C@@H](O)C[C@@]21C`, the cell viability with DLD1 [1] came out at 1.01 ± 0.069; in the experiment on HCT116, 1.09 ± 0.057; in the experiment with SW480 [2], 1.03 ± 0.052. Besides, the “TCF/Wnt firefly luciferase reporter signal” value in the experiment with DLD1 [3] was 1.1 ± 0.26; in the experiment with SW480 [4], 0.894 ± 0.069.
In the case of `Cc1c(OCC(F)(F)F)ccnc1C[S+]([O-])c1nc2ccccc2[nH]1` (stereo not given), the cell viability in the experiment on DLD1 [1] was 1.07 ± 0.14; with HCT116, 1.02 ± 0.061; in the experiment on SW480 [2] it was 0.932 ± 0.0014. For the same molecule, the results for the “TCF/Wnt firefly luciferase reporter signal” value with DLD1 [3] and with SW480 [4] were 1.09 ± 0.021 and 0.959 ± 0.011, respectively.
On the same counts, the results for `COC(=O)[C@]1(C)CCC[C@]2(C)c3ccc(C(C)C)cc3C(=O)CC12` (stereo not given in full) are 1.1 ± 0.13, 1.03 ± 0.081, 1.05 ± 0.028, 1.07 ± 0.25 and 1.07.
On the same counts, the results for `O=c1c(-c2cc(O)c(O)c(O)c2)coc2cc(O)c(O)c(O)c12` are 1.005 ± 0.0071, 1.1 ± 0.078, 1.04, 1.09 ± 0.035 and 0.93 ± 0.14.
For `Oc1cccc(O)c1` the same measures were 1.02 ± 0.072, 0.985 ± 0.013, 1.01 ± 0.02, 0.873 ± 0.074 and 1.02 ± 0.055.
Turning to `CCOC(=O)[C@H](CCc1ccccc1)N[C@H]1CCc2ccccc2N(CC(=O)O)C1=O`, the cell viability with DLD1 [1] was 0.871 ± 0.1; in the experiment with HCT116 it was 0.899 ± 0.068; with SW480 [2], 1.02 ± 0.067. The “TCF/Wnt firefly luciferase reporter signal” value came out at 1.045 ± 0.0071 in the experiment on DLD1 [3] and 1.01 in the experiment on SW480 [4].
For `CC[C@@H]1C(=O)N(C)c2cnc(Nc3ccc(C(=O)N[C@H]4CC[C@H](N5CCN(CC6CC6)CC5)CC4)cc3OC)nc2N1C(C)C` [Volasertib] the same measures were 1 ± 0.036, 0.666 ± 0.095, 1.21 ± 0.078, 0.91 ± 0.17 and 1.06 ± 0.042.
